Values joined by “and” are separate entries in the source; they are usually repeats but may differ in a detail not shown here. Identical values can stand only once. Values without a mark were called inactive. Records with an inconclusive call do not appear. Active and inactive are the calls of the source. Unless noted, calls come from the whole dose curve.

Assay [1] is described as follows: qHTS assay to identify small molecule agonists of the sonic hedgehog signaling (Shh) pathway (AID 1259368).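 Note: NIH/3T3-derived 3T3Gli1-Luc cells carrying a stable Gli1-driven firefly luciferase reporter; series mostly up to about 92 µM; nearly all actives have a fitted effect of over 15% in size.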 The procedure, abridged:
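Read-out: firefly luciferase luminescence from a Gli1 response element reporter stably integrated in NIH/3T3-derived 3T3Gli1-Luc cells, measured 30 min at room temperature after reagent addition. Compound exposure lasted 24 hr at 37 C, 5% CO2.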
(In qHTS, concentration-response curves come from the screen itself.)

Assay [2] in a line: qHTS assay to identify small molecule antagonists of the sonic hedgehog signaling (Shh) pathway (AID 1259369). Note: nearly all actives have a fitted effect of over 45% in size. Note: potency is the fitted concentration of half-maximal effect. The procedure, abridged: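 Luminescence readout: firefly Luc under Gli1 response element in 3T3Gli1-Luc cells (NIH/3T3 clone). Antagonist mode, stimulation by conditioned medium; compound exposure 24hr at 37 C, 5% CO2.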
Assay [3] can be described thus: qHTS assay to identify small molecule agonists of the estrogen receptor beta (ER-beta) signaling pathway - cell viability counter screen (AID 1259380; active = well fitted curve in the direction sought with a large enough effect in the repeat runs; an effect the other way counts as inactive or inconclusive; note: nearly all actives have a fitted effect of over 30% in size; note: potency is the fitted concentration of half-maximal effect). A digest of the protocol: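 Luminescence read-out (CellTiter-Glo, 30 min, room temp) taken in the same wells as the beta-lactamase reporter assay; ER-beta-UAS-bla HEK293T cells exposed to DMSO-dissolved compounds for 16 hr at 37C in 2% charcoal-stripped FBS medium.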

In assay [4] the target is Androgen receptor (Homo sapiens) (UniProt P10275). Briefly: qHTS assay to identify small molecule agonists of the androgen receptor (AR) signaling pathway in the presence of an antagonist (AID 1259381). Note: nearly all actives have a fitted effect of over 15% in size. A digest of the protocol: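 Luciferase read-out (ONE-Glo, 30min room temperature) in MDA-kb2 MMTV-reporter cells; agonist mode run in presence of AR antagonist nilutamide, 3.0uM final. Compounds tested as 15-point series, 16hr exposure at 37C, 0% CO2.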

Assay [5] concerns the target Estrogen receptor (Homo sapiens) (UniProt P03372). Briefly: qHTS assay to identify small molecule agonists of the estrogen receptor alpha (ER-alpha) signaling pathway in the presence of an antagonist (AID 1259383). Note: top concentration of the series differs between compounds; nearly all actives have a fitted effect of over 15% in size. A digest of the protocol: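 Luciferase luminescence (ONE-Glo, 30min at room temperature) measured in VM7Luc4E2 cells after 22hr compound exposure at 15 concentrations, with 10.0nM ICI-182,780 final present; cells express endogenous ER-alpha and carry four EREs upstream of luciferase.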

A short description of assay [6]: qHTS assay to identify small molecule agonists or antagonists of the thyroid stimulating hormone receptor (TSHR) signaling pathway - wild type cell line counter screen (AID 1259384). A digest of the protocol: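 Wild-type Hek293 cells, 800/well, 18 h at 37C, then compound with Ro20-1724 for 30 min RT. cAMP by HTRF (cAMP-d2/anti-cAMP cryptate), 1 h RT, fluorescence read. 15 concentrations, triplicates.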

In assay [7] the target is Estrogen receptor beta (Homo sapiens) (UniProt Q92731). Briefly: qHTS assay to identify small molecule agonists of the estrogen receptor beta (ER-beta) signaling pathway (AID 1259377; active = well fitted activation curve with a large enough effect in the signal ratio in the repeat runs, not every such curve was filed as active; the % refers to the signal ratio). The procedure, abridged: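 In HEK293T cells bearing a UAS-beta-lactamase reporter under ER-beta control, DMSO-delivered compounds were incubated for 16 hr at 37C. Activity was detected as fluorescence 2 hours after LiveBLAzer B/G FRET substrate addition.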

Assay [8] has the same target. Briefly: qHTS assay to identify small molecule antagonists of the estrogen receptor beta (ER-beta) signaling pathway (AID 1259378; active = well fitted inhibition curve with a large enough effect in the signal ratio in the repeat runs, not every such curve was filed as active; the % refers to the signal ratio). The procedure, abridged:
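ER-beta-UAS-bla HEK293T cells in 2% charcoal-stripped FBS medium treated with compound plus 1nM final 17-beta-estradiol for 16 hr at 37C. Beta-lactamase reporter read by FRET substrate fluorescence after 2 hours at room temperature.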

A short description of assay [9]: qHTS assay to identify small molecule agonists of the androgen receptor (AR) signaling pathway in the presence of an antagonist - cell viability counter screen (AID 1259379; active = well fitted curve in the direction sought with a large enough effect in the repeat runs; an effect the other way counts as inactive or inconclusive; note: nearly all actives have a fitted effect of over 25% in size; note: potency is the fitted concentration of half-maximal effect). A digest of the protocol:
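Viability counter screen: CellTiter-Fluor fluorescence, measured in the same wells as the luciferase read-out. MDA-kb2 cells, 3,000/well, with nilutamide at 3.0uM final and compounds at 15 concentrations, 16 hr at 37C, 0% CO2.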

Assay [10] in a line: qHTS assay to identify small molecule antagonists of the estrogen receptor beta (ER-beta) signaling pathway - cell viability counter screen (AID 1259382; active = well fitted curve in the direction sought with a large enough effect in the repeat runs; an effect the other way counts as inactive or inconclusive; note: nearly all actives have a fitted effect of over 55% in size; note: potency is the fitted concentration of half-maximal effect). The procedure, abridged:
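Luminescent ATP read-out (CellTiter-Glo, 30 min, RT) taken in the same wells as the bla reporter assay. HEK293T ER-beta-UAS-bla cells in 2% charcoal-stripped FBS were exposed to compounds with 1nM E2 for 16 hr at 37C.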

Sequence of Estrogen receptor beta (Homo sapiens) (Q92731 whole entry, looked up): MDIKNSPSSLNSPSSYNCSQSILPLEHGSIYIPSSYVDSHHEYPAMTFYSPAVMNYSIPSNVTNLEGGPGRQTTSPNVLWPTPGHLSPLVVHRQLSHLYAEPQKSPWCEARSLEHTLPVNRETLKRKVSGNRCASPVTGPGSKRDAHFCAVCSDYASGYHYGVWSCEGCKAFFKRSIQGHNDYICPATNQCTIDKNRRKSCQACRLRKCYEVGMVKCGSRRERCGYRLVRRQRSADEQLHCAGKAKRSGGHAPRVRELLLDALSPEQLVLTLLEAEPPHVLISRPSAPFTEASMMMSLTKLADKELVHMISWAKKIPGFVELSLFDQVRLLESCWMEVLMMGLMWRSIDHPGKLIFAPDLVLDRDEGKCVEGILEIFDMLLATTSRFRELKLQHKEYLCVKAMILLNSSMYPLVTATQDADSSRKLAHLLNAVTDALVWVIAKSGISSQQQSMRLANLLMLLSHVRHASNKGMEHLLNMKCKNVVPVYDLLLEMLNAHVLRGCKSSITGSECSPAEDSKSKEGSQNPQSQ
Sequence of Estrogen receptor (Homo sapiens) (P03372 whole entry, looked up): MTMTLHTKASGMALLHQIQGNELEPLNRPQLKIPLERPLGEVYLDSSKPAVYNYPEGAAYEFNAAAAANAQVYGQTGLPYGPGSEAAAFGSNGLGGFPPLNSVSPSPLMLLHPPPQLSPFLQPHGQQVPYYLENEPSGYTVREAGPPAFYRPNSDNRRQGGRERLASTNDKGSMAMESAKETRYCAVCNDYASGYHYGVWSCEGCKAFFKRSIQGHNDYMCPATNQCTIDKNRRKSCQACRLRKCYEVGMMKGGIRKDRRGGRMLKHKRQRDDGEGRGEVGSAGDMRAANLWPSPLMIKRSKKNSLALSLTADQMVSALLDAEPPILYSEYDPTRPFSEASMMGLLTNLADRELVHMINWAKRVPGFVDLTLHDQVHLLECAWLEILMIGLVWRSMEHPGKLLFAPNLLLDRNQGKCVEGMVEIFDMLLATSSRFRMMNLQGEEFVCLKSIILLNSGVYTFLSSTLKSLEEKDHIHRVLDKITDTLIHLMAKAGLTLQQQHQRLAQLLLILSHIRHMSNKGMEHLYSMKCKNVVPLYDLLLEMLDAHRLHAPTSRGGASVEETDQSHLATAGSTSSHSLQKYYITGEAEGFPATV
Sequence of Androgen receptor (Homo sapiens) (P10275 whole entry, looked up): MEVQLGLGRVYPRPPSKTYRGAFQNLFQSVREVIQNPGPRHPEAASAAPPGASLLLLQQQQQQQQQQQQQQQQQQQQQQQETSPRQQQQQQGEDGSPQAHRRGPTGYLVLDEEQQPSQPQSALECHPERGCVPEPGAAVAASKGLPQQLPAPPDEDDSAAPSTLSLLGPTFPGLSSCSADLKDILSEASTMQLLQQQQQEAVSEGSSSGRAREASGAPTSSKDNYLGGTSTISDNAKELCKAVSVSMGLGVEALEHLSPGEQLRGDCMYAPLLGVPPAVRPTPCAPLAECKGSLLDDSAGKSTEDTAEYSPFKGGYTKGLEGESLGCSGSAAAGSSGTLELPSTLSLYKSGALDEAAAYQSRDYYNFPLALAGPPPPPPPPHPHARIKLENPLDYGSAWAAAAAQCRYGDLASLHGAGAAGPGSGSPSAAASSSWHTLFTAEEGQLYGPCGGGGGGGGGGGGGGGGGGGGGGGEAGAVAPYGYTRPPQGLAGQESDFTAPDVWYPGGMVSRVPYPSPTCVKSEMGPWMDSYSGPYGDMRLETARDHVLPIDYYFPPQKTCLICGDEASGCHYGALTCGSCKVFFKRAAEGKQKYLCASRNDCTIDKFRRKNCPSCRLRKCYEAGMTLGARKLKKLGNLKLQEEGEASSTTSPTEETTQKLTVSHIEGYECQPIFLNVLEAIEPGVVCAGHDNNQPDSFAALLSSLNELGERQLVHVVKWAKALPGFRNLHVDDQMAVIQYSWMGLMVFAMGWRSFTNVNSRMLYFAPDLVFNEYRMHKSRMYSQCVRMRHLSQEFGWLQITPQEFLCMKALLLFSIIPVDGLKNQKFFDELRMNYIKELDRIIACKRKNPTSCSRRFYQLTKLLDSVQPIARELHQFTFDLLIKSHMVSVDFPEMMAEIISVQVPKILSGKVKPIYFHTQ

`COc1ccccc1NC(=O)c1cc2ccccc2cc1O`: the Potency result in assay [1], in [4] and in assay [5] was “inactive” in each case. The Potency in assay [2] was 27.3 µM (active); in [3] it was 54.5 µM (active). Also, the outcome in assay [6] was inactive.

Turning to `CN1CCCN=C1COC(=O)C(O)(c1ccccc1)C1CCCCC1` (centres undefined), the Potency entry in [1], in assay [7], in assay [8], in assay [9], in [3] and in assay [10] was “inactive” throughout. Also, in assay [5], the Potency result was “inactive”. Moreover, the molecule was called inactive in [6].

Consider `Nc1nc2ccc([N+](=O)[O-])cc2s1`, for which, in assay [1], the Potency result was “inactive”. Besides, in [2], the Potency is 48.6 µM (active). In assay [6], the call was inactive.

With `CN1C(C(=O)Nc2ccccn2)=C(O)c2sccc2S1(=O)=O`, the Potency entry in assay [1], in assay [7], in assay [8], in [9], in assay [3] and in [10] was “inactive” throughout.

`CCCCCCCCC(CCCCCC)C(=O)O` (centres undefined): the Potency result in assay [1], in assay [2] and in assay [9] was “inactive” each time. Moreover, the Potency in assay [3] was 8.63 µM (active). Further, the call in assay [6] was inactive.

As for `CC/C=C1/OC(=O)c2ccccc21`, the Potency entry in assay [1], in assay [7], in [8], in [9], in [3] and in [4] was “inactive” throughout. In [10], the Potency entry was “inactive”.

On to `CCC(=O)C1CC(C(C)C)CC=C1C` (centres undefined), for which the Potency entry in [1], in [7], in [8], in assay [9], in assay [3] and in assay [4] was “inactive” each time. Also, the Potency result in [10] and in [5] was “inactive” throughout.

For `Cc1ccc(Cl)c(Nc2ccccc2C(=O)O)c1Cl`, the Potency entry in [1], in assay [2] and in [9] was “inactive” in each case. Also, in assay [6], the result was inactive.

In the case of `Cc1cccc(O)c1N`, the Potency entry in assay [1] and in [9] was “inactive” throughout. Moreover, in assay [2], the Potency is 15.5 µM (active). Moreover, the molecule was classed as inactive in assay [6].

Take `C1C[C@@H]2[C@H]3CC[C@H](C3)[C@@H]2C1`: the Potency entry in assay [1], in [2], in [9] and in assay [10] was “inactive” in each case. For the same molecule, in [6], the result was inactive.

Turning to `O=c1c(O)c(-c2ccc(O)cc2)oc2cc(O)cc(O)c12`, the Potency result in assay [1], in [9] and in assay [10] was “inactive” throughout. Further, the Potency in [2] is 21.6 µM (active) and 26 µM (active). The molecule was called inactive in [6].

For `CN(C(=O)CN(CCO)CC(=O)N(C)C(C)(C)Cc1ccccc1)C(C)(C)Cc1ccccc1`, the Potency result in assay [1], in assay [7], in [8], in assay [9], in assay [3] and in [10] was “inactive” in each case.

With `O=c1cc(-c2ccccc2)oc2cc(O)cc(O)c12`, the Potency result in assay [1], in assay [4] and in assay [10] was “inactive” throughout. Besides, the results for the Potency in assay [2] and in [9] were 61.1 µM (active) and 48.6 µM (active), respectively. In addition, in assay [6], the molecule was classed as inactive.

`C=C1c2cccc(O)c2C(O)=C2C(=O)[C@]3(O)C(O)=C(C(N)=O)C(=O)[C@@H](N(C)C)[C@@H]3[C@@H](O)[C@H]12`: the Potency entry in [1], in assay [7], in [8], in assay [9], in [3] and in assay [10] was “inactive” in each case. Further, the Potency result in assay [5] was “inactive”.

In the case of `CC1=Nc2ccc3ccccc3c2C1(C)C`, the Potency result in assay [1], in [9] and in assay [4] was “inactive” each time. In [2], the Potency is 30.6 µM (active). In addition, the outcome in assay [6] was inactive.

In the case of `CCCCC(CC)COP(=O)(O)O` (centres undefined), the Potency entry in assay [1], in assay [2], in assay [9] and in assay [10] was “inactive” throughout. For the same molecule, the outcome in assay [6] was inactive.

Turning to `O=C(OCC(O)CO)c1ccccc1Nc1ccnc2cc(Cl)ccc12` (centres undefined), the Potency result in assay [1], in [9], in [4] and in [5] was “inactive” throughout. The Potency in assay [2] is 7.5 µM (active).

In the case of `Brc1cc2ccccc2c2ccccc12`, the Potency entry in [1], in [2], in assay [10] and in [5] was “inactive” in each case. Besides, the Potency in [3] is 30.9 µM (active).

For `CCCCCC#CC(=O)OC`, the Potency entry in assay [1], in assay [2], in assay [9], in assay [10] and in assay [5] was “inactive” throughout. The call in assay [6] was inactive.

Consider `O=[N+]([O-])c1ccc(Nc2ccc(Nc3ccccc3)c(S(=O)(=O)O)c2)c([N+](=O)[O-])c1`, for which the Potency entry in assay [1], in [2], in assay [3] and in [10] was “inactive” in each case. Also, the result in assay [6] was inactive.

With `C=CCc1ccccc1OCC(O)CNC(C)C` (centres undefined), the Potency entry in [1], in assay [2], in assay [9], in [4] and in assay [10] was “inactive” in each case. For the same molecule, the call in [6] was inactive.

On to `CC1=C(Br)C(=O)C(Br)=C/C1=C(/c1ccccc1S(=O)(=O)O)c1cc(Br)c(O)c(Br)c1C`, for which the Potency entry in assay [1], in [7], in assay [8], in assay [3] and in [10] was “inactive” each time. Besides, the Potency in assay [9] was 18.6 µM (active).

Take `Oc1ccc(Cl)c2cccnc12`: the Potency result in assay [1], in assay [9], in assay [4] and in assay [10] was “inactive” in each case. The Potency in assay [2] was 0.596 µM (active). Moreover, the call in assay [6] was inactive.

For `C=C(C)CCCC(C)CCO` (centres undefined), the Potency entry in assay [1], in assay [7], in [8], in [9], in [3] and in assay [10] was “inactive” throughout. Besides, the Potency entry in assay [5] was “inactive”. For the same molecule, the molecule was called inactive in assay [6].

Regarding `CN1CCCC(n2nc(Cc3ccc(Cl)cc3)c3ccccc3c2=O)CC1` (centres undefined), the Potency result in [1] and in assay [5] was “inactive” in each case. In addition, the Potency in [2] was 2.66 µM (active); in [3], 26.6 µM (active). In addition, in [6], the result was inactive.

`C1COC1`: the Potency entry in [1], in [7], in assay [8], in assay [9], in [3] and in assay [4] was “inactive” each time. Also, the Potency result in [10] and in [5] was “inactive” each time. Also, the molecule was classed as inactive in assay [6].

Regarding `CCOC(=O)c1ccccc1C(=C1C=C(Br)C(=O)C(Br)=C1)c1cc(Br)c(O)c(Br)c1`, the Potency entry in assay [1] and in [2] was “inactive” throughout. In addition, the Potency in assay [3] is 57.5 µM (active). Besides, the molecule was classed as inactive in assay [6].

As to `CC(=O)Nc1ccc(C)cc1C`, the Potency entry in assay [1], in assay [2], in [9] and in assay [10] was “inactive” throughout. In assay [6], the outcome was inactive.

In the case of `O=C1c2ccccc2C(=O)N1CCc1noc(-c2ccc(CN3CCCCCC3)s2)n1`, the Potency entry in assay [1] and in [5] was “inactive” in each case. Moreover, the Potency is 22.3 µM (active) in assay [2] and 3.15 µM (active) in assay [3].

Take `COc1cc(C(=O)NC2CCN(C)CC2)ccc1Nc1ncc2c(n1)N(C1CCCC1)CC(F)(F)C(=O)N2C`: the Potency result in assay [1], in assay [4] and in assay [5] was “inactive” each time. Also, the Potency in assay [2] is 0.112 µM (active); in assay [3], 22.3 µM (active); in [10] it was 15.8 µM (active).

Turning to `O=C1Cc2cc(Cl)ccc2N1`, the Potency entry in assay [1], in [7], in assay [8], in assay [9], in [3] and in assay [4] was “inactive” throughout. In addition, the Potency result in assay [10] and in assay [5] was “inactive” each time. Also, the molecule was classed as inactive in assay [6].

The values are drawn from PubChem BioAssay (Tox21).
